Results published in PubChem BioAssay (NCATS).
Records with an inconclusive call do not appear. Where a call stands in place of a potency, no number is given. Active and inactive are the calls of the source. The call rests on the fitted dose curve; in most records, active means well fitted curve in the direction sought with a large enough effect; inconclusive means small, poorly fitted or top-dose-only effect, or another doubt; inactive means no such curve, though single readings can be large; an effect the other way counts as inactive or inconclusive.

Columns and labels:
[1] = qHTS of pediatric cancer cell lines to identify multiple opportunities for drug repurposing: Confirmatory screen for OHS-50 cells (AID 1347128);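 further: compound exposure lasted 48 h at 37 degrees C; nearly all actives have a fitted effect of over 55% in size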; further: potency means the concentration at half of the fitted maximal effect
Outline: (§1)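 Cells (500-1,000/well) rested 5 h, then received compounds for 48 h; metabolically active cells were measured by CellTiter-Glo luminescence. Final concentrations spanned up to 46 µM (MIPE, 11-point) or 0.59 nM-46 µM (NPC, 8-point) in primary screens, 11-point in follow-ups.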

[2] = qHTS of pediatric cancer cell lines to identify multiple opportunities for drug repurposing: Confirmatory screen for SK-N-SH cells (AID 1347129);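 further: cells exposed to compound for 48 h before viability read; nearly all actives have a fitted effect of over 60% in size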; further: potency means the concentration at half of the fitted maximal effect
Outline: as §1

[3] = tested on: Zika virus NS2B-NS3 protease; experiment: Primary screen GU AMC qHTS for Zika virus inhibitors (AID 1347154); further: nearly all actives have a fitted effect of over 70% in size; further: potency means the concentration at half of the fitted maximal effect
Outline: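 Fluorogenic AMC-substrate cleavage by noncovalent NS2B-NS3 protease complex (25 nM, pH 8.0 Tris buffer with Tween 20) followed for 15 minutes at room temperature (~20% conversion). Percent inhibition from ex340/em450 signal change, fitted by 4-parameter Hill equation.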

[4] = tested on: Zika virus NS2B-NS3 protease (unlinked complex); experiment: Primary screen GU Rhodamine qHTS for Zika virus inhibitors: Unlinked NS2B-NS3 protease assay (AID 1347159); further: nearly all actives have a fitted effect of over 60% in size; further: potency means the concentration at half of the fitted maximal effect
Outline: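 Noncovalent NS2B hydrophilic domain–NS3 protease domain complex (25 nM) preincubated 15 min at room temperature with compounds (up to 114 microM) in 10 mM Tris-HCl pH 8.0, 0.01% Tween 20; 1.5 microM Rhodamine110 substrate added, fluorescence change over 15 min fitted to Hill equation.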

[5] = tested on: Zika virus NS2B-NS3 protease (linked construct); experiment: Primary screen NINDS Rhodamine qHTS for Zika virus inhibitors (AID 1347160); further: nearly all actives have a fitted effect of over 55% in size
Outline: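 Purified linked NS2B-NS3 protease (NS2B hydrophilic domain joined to NS3 protease by flexible linker), 25 nM in 10 mM Tris-HCl pH 8.0, 0.01% Tween 20. Compounds titrated, 15 min preincubation at room temperature; 1.5 microM Rhodamine110 substrate, FITC fluorescence change over 15 min.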

[6] = qHTS of pediatric cancer cell lines to identify multiple opportunities for drug repurposing: Confirmatory screen for Saos-2 cells (AID 1347127); further: nearly all actives have a fitted effect of over 60% in size; further: potency means the concentration at half of the fitted maximal effect
Outline: as §1

SMILES: CC=C1NC(=O)[C@H]2CSSCCC=C[C@H](CC(=O)N[C@H](C(C)C)C(=O)N2)OC(=O)[C@H](C(C)C)NC1=O
- Potency [1]: inactive
- Potency [2]: inactive
- Potency [3]: inactive

SMILES: CC(C)c1cc(-c2n[nH]c(=O)n2-c2ccc3c(ccn3C)c2)c(O)cc1O
- Potency [1]: inactive
- Potency [2]: inactive
- Potency [4]: inactive
- Potency [5]: inactive

SMILES: Cc1cnc(-c2cnc(NCCNc3ccc(C#N)cn3)nc2-c2ccc(Cl)cc2Cl)[nH]1
- Potency [6]: inactive
- Potency [3]: inactive
- Potency [5]: inactive

SMILES: CC(C)(C)c1cc(C(C)(C)C)c(NC(=O)c2c[nH]c3ccccc3c2=O)cc1O
- Potency [6]: 16.5 µM (active)
- Potency [3]: inactive

SMILES: CN1CCN(c2cc(C(=O)Nc3ccc4c(c3)-c3c(c(C(N)=O)nn3-c3ccc(F)cc3)CC4)c(Cl)cn2)CC1
- Potency [1]: 23.3 µM (active)
- Potency [2]: 20.9 µM (active)
- Potency [3]: inactive

SMILES: Cc1c(Cn2c(C)nc3c(C(=O)O)cc(N4CCOCC4)cc32)cccc1C(F)(F)F
- Potency [6]: inactive
- Potency [5]: inactive

SMILES: Cc1cn(-c2cc(NC(=O)c3ccc(C)c(Nc4nccc(-c5cccnc5)n4)c3)cc(C(F)(F)F)c2)cn1
- Potency [1]: 18.5 µM (active)
- Potency [2]: 18.7 µM (active)
- Potency [3]: inactive
- Potency [5]: inactive

SMILES: Cc1c(NC(=O)OC[C@@H]2COCCN2)cn2ncnc(Nc3ccc4c(cnn4Cc4cccc(F)c4)c3)c12
- Potency [6]: inactive
- Potency [3]: inactive
- Potency [4]: inactive
- Potency [5]: inactive

SMILES: Cc1cnc(Nc2ccc(F)cc2Cl)nc1-c1c[nH]c(C(=O)N[C@H](CO)c2cccc(Cl)c2)c1
- Potency [6]: inactive
- Potency [2]: 18.7 µM (active)
- Potency [4]: 39.8 µM (active)

SMILES: O=C(Nc1ncc(-c2cc(C(F)F)nn2-c2c(Cl)cccc2Cl)s1)C1CC1
- Potency [6]: 0.465 µM (active)
- Potency [4]: inactive
- Potency [5]: inactive

SMILES: CCC(=C(c1ccccc1)c1ccc(OCCN(C)C)cc1)c1ccccc1
- Potency [6]: 18.5 µM (active)
- Potency [3]: inactive

SMILES: Nc1ccn([C@@H]2O[C@H](CO)[C@H](O)C2(F)F)c(=O)n1
- Potency [2]: inactive
- Potency [3]: inactive

SMILES: Cc1cc(C(=O)N2CCN(c3cccc(Cl)c3)CC2)n(-c2ccccc2)n1
- Potency [2]: inactive
- Potency [3]: inactive

SMILES: Cc1nc(Nc2n[nH]c3c2CN(C(=O)N[C@H](CN(C)C)c2ccccc2)C3(C)C)c2sccc2n1
- Potency [6]: inactive
- Potency [2]: inactive
- Potency [3]: inactive
- Potency [4]: inactive
- Potency [5]: inactive

SMILES: COC(=O)c1ccc2c(C(=Nc3ccc(N(C)C(=O)CN4CCN(C)CC4)cc3)c3ccccc3)c(O)[nH]c2c1
- Potency [1]: 14.7 µM (active)
- Potency [3]: inactive
- Potency [4]: inactive
- Potency [5]: inactive

SMILES: CC[C@@H]1C(=O)N(C)c2cnc(Nc3ccc(C(=O)NC4CCC(N5CCN(CC6CC6)CC5)CC4)cc3OC)nc2N1C(C)C (stereo not given in full)
- Potency [6]: inactive
- Potency [2]: inactive
- Potency [3]: inactive
- Potency [4]: inactive
- Potency [5]: inactive

SMILES: COc1cccc(-c2ccc(NC(=O)C3=C(C(=O)O)CCC3)c(F)c2)c1
- Potency [1]: inactive
- Potency [2]: inactive
- Potency [3]: inactive
- Potency [4]: 17.8 µM (active)

SMILES: CC(C)CC(=O)Nc1n[nH]c2c1CN(C(=O)C1CCN(C)CC1)C2(C)C
- Potency [1]: 5.85 µM (active)
- Potency [2]: 4.18 µM (active)
- Potency [3]: inactive
- Potency [4]: inactive
- Potency [5]: inactive

SMILES: NCC(=O)Nc1ccc(-n2nc(C(F)(F)F)cc2-c2ccc3c(ccc4ccccc43)c2)cc1
- Potency [6]: 3.29 µM (active)
- Potency [3]: inactive
- Potency [4]: inactive
- Potency [5]: inactive

SMILES: C=CC(=O)Nc1cccc(Oc2nc(Nc3ccc(N4CCN(C)CC4)cc3OC)ncc2Cl)c1
- Potency [6]: 23.3 µM (active)
- Potency [2]: 18.7 µM (active)
- Potency [3]: inactive
- Potency [4]: inactive
- Potency [5]: inactive

SMILES: CC(C)(C)OC(=O)Nc1ccc(-c2cc(C(=O)NCCCCCCC(=O)NO)no2)cc1
- Potency [2]: 2.35 µM (active)
- Potency [3]: inactive

SMILES: C[C@@H](Oc1cc(-n2cnc3ccc(CN4CCN(C)CC4)cc32)sc1C(N)=O)c1ccccc1C(F)(F)F
- Potency [1]: 0.0759 µM (active)
- Potency [2]: 13.2 µM (active)
- Potency [3]: inactive

SMILES: COc1ccc(F)c(F)c1C(=O)c1cnc(NC2CCN(S(C)(=O)=O)CC2)nc1N
- Potency [1]: 2.33 µM (active)
- Potency [2]: 2.35 µM (active)
- Potency [3]: inactive
- Potency [4]: inactive
- Potency [5]: inactive

SMILES: NC(=O)c1cccc2cn(-c3ccc([C@@H]4CCCNC4)cc3)nc12
- Potency [6]: inactive
- Potency [2]: inactive
- Potency [3]: 24.1 µM (active)
- Potency [4]: inactive
- Potency [5]: inactive

SMILES: CS(=O)(=O)N1CCN(Cc2cc3nc(-c4cccc5[nH]ncc45)nc(N4CCOCC4)c3s2)CC1
- Potency [1]: 5.37 µM (active)
- Potency [2]: 4.29 µM (active)
- Potency [4]: inactive
- Potency [5]: inactive

SMILES: COc1cc2ncnc(Nc3ccc(F)c(Cl)c3)c2cc1NC(=O)C=CCN1CCCCC1
- Potency [3]: inactive

SMILES: O=C(O)CO.[NH2-].[NH2-].[Pt+2]
- Potency [3]: inactive
